PubChem BioAssay (NCATS)
“And” between values parts separate entries of the source, which are not always exact repeats. Equal entries are not always repeated. Records with an inconclusive call do not appear. The source made the active and inactive calls. Unless noted, how the calls were made is not given here.

Legend:
[1] = qHTS assay for cell viability of the p53RE-bla HCT-116 cell line (AID 743292; active means well fitted cell-killing curve with a large enough effect; further: on the % scale 0 is the no-effect control and ±100 the full control effect; nearly all actives have a fitted effect of over 55% in size)
In short: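 Luminescent ATP quantitation (CellTiter-Glo) served as the viability read-out; reagent was added after 16 h compound exposure at 37 C and read after 30 min at room temperature. Cells: p53RE-bla HCT-116, 4,000 per well.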

[2] = molecular target: Nuclear receptor subfamily 1 group I member 2 (Rattus norvegicus) (UniProt Q9R1A7); experiment: qHTS assay for small molecule activators of the rat pregnane X receptor (rPXR) signaling pathway (AID 651751); conditions: rPXR reporter cells, luciferase (One-Glo), 24 h; further: 0% is about no effect
[3] = qHTS assay for small molecule activators of the human pregnane X receptor (PXR) signaling pathway (AID 720659); further: 0% is about no effect
[4] = qHTS assay for cell viability of HEK293 cells (AID 743288; active means well fitted cell-killing curve with a large enough effect; further: on the % scale 0 is the no-effect control and ±100 the full control effect; nearly all actives have a fitted effect of over 50% in size); conditions: ATP luminescence (CellTiter-Glo), 18 h, hits give low values
In short: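 After 18 h compound exposure at 37 C, parental HEK293 cells (2,000/well) are lysed with CellTiter-Glo and luminescence is read following 30 min at room temperature.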

Chain of Nuclear receptor subfamily 1 group I member 2 (Rattus norvegicus) (Q9R1A7 whole entry, looked up): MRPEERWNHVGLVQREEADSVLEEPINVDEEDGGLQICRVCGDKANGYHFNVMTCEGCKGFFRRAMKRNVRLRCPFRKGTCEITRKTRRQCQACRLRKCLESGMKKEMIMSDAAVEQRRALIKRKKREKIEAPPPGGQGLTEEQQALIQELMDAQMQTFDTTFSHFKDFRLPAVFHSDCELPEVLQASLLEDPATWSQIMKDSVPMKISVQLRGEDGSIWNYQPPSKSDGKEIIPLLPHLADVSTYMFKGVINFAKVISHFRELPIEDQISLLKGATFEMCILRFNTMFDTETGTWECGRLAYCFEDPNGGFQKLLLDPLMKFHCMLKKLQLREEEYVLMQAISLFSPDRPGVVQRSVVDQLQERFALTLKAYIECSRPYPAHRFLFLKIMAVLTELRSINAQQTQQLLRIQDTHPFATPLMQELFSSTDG

Cc1cc([N+](=O)[O-])ccc1N
inactive: Potency [1] | max response [2] 2.26% | outcome [3]

O=C(O)c1cccc(Cl)c1Cl
inactive: Potency [1] | max response [2] -3.88% | outcome [3]

C1CCCC1
inactive: Potency [1] | max response [2] -1.32% | outcome [3]

CC(=O)OCCC(C)C
inactive: Potency [1] | max response [2] 8.07% | outcome [3]

CC(=O)Nc1ccc(C)cc1
inactive: Potency [1] | max response [2] -0.0412% | outcome [3]

O=C(O)CNC(=O)c1ccc(CO)o1
inactive: Potency [1] | max response [2] -7.08% | outcome [3]

Nc1cc(S(=O)(=O)O)ccc1O
inactive: Potency [1] | max response [2] 3.88% | outcome [3]

C=CCOC(=O)CCCCCCCC
inactive: max response [4] -7.54% | Potency [1] | max response [2] -5.54% | outcome [3]

CCOCCO
inactive: max response [4] -0.409% | Potency [1] | max response [2] -4.11% | outcome [3]

NC(=S)NNC(N)=S
inactive: Potency [1] | max response [2] -3.78% and 5.23% | outcome [3]

Cc1ccc2ncccc2c1
inactive: max response [4] -3.3% | Potency [1] | max response [2] 2.4% | outcome [3]

c1ccc2c(c1)Oc1ccccc1S2
inactive: Potency [1] | max response [2] -3.68% | outcome [3]

CC/C(C)=N/O
inactive: Potency [1] | max response [2] 5.17% | outcome [3]

COC(=O)CCCC(=O)OC
inactive: max response [4] -4.02% | Potency [1] | max response [2] 1.21% | outcome [3]

COc1ccccc1[N+](=O)[O-]
inactive: Potency [1] | max response [2] 1.11% and 2.57% | outcome [3]

CC(C)c1ccccc1
inactive: Potency [1] | max response [2] -5.7% | outcome [3]

CCN(Cc1ccccc1)c1ccccc1
inactive: Potency [1] | max response [2] -3.13% | outcome [3]

Cc1cc(C)cc([N+](=O)[O-])c1
inactive: Potency [1] | max response [2] 1.37% | outcome [3]

COC(=O)CCC(=O)OC
inactive: Potency [1] | max response [2] 1.71% | outcome [3]

Nc1nc2ccccc2[nH]1
inactive: Potency [1] | max response [2] 10.8% | outcome [3]

Cc1ccc2ccccc2c1[N+](=O)[O-]
inactive: Potency [1] | max response [2] -2.23% | outcome [3]

O=[N+]([O-])c1ccc(CCO)cc1
inactive: Potency [1] | max response [2] 0.179% | outcome [3]

CC(=C/C=C/C(C)=C/C=C/C=C(C)/C=C/C=C(C)/C=C/C(=O)O)/C=C/C(=O)O
inactive: Potency [1] | max response [2] 9.17% | outcome [3]

CCC(C)(C)C(=O)O
inactive: Potency [1] | max response [2] 5.04% | outcome [3]

O=C(O)CNC(=O)c1ccc([N+](=O)[O-])cc1
inactive: Potency [1] | max response [2] 1.39% | outcome [3]

CCC(C)=O
inactive: Potency [1] | max response [2] 4.73% | outcome [3]

Cc1c(N)cccc1N
inactive: Potency [1] | max response [2] 3.73% | outcome [3]

Cc1ccccc1C#N
inactive: Potency [1] | max response [2] -0.838% | outcome [3]

O=C(O)c1ccccc1Cl
inactive: max response [4] -4.79% | Potency [1] | max response [2] 1.04% | outcome [3]

Cc1ccc(C)o1
inactive: Potency [1] | max response [2] -1.6% | outcome [3]

CCCCC(CC)COC(=O)CCCCC(=O)OCC(CC)CCCC (centres undefined)
inactive: Potency [1] | max response [2] 3.13% and -1.3% | outcome [3]

C=Cc1ccccc1C=C
inactive: Potency [1] | max response [2] 5.55% | outcome [3]

Cc1cscn1
inactive: Potency [1] | max response [2] 0.103% | outcome [3]

CCCCCCCCCCCCOCC1CO1 (centres undefined)
inactive: Potency [1] | max response [2] 1.3% | outcome [3]

CC(=O)OCc1ccco1
inactive: Potency [1] | max response [2] -1.61% | outcome [3]

CC(=O)c1nccs1
inactive: Potency [1] | max response [2] 8.24% | outcome [3]

C1COC1
inactive: Potency [1] | max response [2] -0.345% | outcome [3]

Cc1cccc2sc(N)nc12
inactive: max response [4] 2.69% | Potency [1] | max response [2] 7.23% | outcome [3]

Cc1ccc(S(=O)(=O)NC2CCCCC2)cc1
inactive: max response [4] -5.72% | Potency [1]

COCCOC(=O)c1ccccc1C(=O)OCCOC
inactive: max response [4] -2.4% | Potency [1] | max response [2] -0.386%

Nc1nc(-c2ccccc2)cs1
inactive: max response [4] 0.545% | Potency [1]

CCC(=O)/C=C/C1C(C)=CCCC1(C)C (centres undefined)
inactive: max response [4] 0.395% | Potency [1]
